According to PMC4336329 (PLoS ONE, 2015):
Out of some 310,000 compounds screened, about 14,000 (4.5%) showed an effect of 50% or more. Effects have a minus sign here. The entries come from a sample that favours strong results as a whole.

Target: human ether-à-go-go-related gene (hERG) potassium channel (human, UniProt Q12809)
Test: primary screen, population patch clamp on CHO cells stably expressing hERG; higher = less effect of the substance
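Also: peak tail current of the secondary pulse compared with the same well before compound.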

human ether-à-go-go-related gene (hERG) potassium channel, sequence (Q12809 whole entry, looked up): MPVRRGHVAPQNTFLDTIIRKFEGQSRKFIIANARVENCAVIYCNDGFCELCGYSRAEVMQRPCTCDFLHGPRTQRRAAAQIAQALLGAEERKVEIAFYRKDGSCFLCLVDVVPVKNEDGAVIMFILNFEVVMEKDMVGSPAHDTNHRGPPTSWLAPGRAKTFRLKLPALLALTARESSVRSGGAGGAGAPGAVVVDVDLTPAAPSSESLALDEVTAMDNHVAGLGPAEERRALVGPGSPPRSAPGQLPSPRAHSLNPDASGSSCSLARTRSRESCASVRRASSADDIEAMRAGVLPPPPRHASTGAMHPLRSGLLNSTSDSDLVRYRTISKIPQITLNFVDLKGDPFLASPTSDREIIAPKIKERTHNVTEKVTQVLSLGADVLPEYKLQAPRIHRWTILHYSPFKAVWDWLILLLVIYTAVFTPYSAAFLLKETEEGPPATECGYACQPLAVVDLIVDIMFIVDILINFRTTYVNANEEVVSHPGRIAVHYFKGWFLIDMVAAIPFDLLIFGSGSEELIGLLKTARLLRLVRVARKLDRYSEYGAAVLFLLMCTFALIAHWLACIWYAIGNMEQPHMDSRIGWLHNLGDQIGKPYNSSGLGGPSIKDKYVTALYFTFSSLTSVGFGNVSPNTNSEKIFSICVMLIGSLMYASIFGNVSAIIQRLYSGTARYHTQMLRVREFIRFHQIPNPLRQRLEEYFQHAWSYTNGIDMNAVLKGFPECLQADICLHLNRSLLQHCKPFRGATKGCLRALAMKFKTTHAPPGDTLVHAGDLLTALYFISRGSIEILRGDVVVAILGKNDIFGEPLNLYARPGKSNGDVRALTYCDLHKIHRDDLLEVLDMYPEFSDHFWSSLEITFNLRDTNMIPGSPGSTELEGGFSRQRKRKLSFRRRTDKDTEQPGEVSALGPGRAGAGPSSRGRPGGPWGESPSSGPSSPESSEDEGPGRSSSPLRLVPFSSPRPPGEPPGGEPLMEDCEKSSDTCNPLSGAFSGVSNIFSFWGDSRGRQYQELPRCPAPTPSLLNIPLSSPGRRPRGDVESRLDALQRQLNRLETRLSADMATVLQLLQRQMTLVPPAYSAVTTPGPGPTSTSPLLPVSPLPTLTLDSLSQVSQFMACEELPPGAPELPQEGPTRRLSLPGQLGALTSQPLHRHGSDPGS

| Compound | hERG current change (%, negative = inhibition) at 10uM |
| --- | --- |
| CCOCCCNC(=S)N1C2CCC1CC(NC(=O)Nc1ccc(C(=O)OCC)cc1)C2 (stereo not drawn) | 13.7% |
| CN=C1S/C(=C\c2ccc(OCC(=O)OC)c(OC)c2)C(=O)N1C | 12.6% |
| O=C(CCSc1ccc(Cl)cc1)N1CCN(c2ccc(O)cc2)CC1 | -23.8% |
| COc1ccc(-c2cccc(C(=O)Nc3ccc(C)cc3)c2)cc1 | 16.9% |
| O=C(CSc1nnc(-c2ccncc2)n1Cc1ccco1)c1ccc(Cl)cc1 | -46% |
| CCC1CCCCN1CCCNC(=O)CN1C(=O)CSc2ccc(S(=O)(=O)N3CCC(C)CC3)cc21 (stereo not drawn) | -9.76% |
| O=C(CSc1nc2ccccc2[nH]1)c1ccco1 | -4.74% |
| CCCn1c(Nc2cccc(OC)c2)nc2ccccc21 | 14.8% |
| Cn1c(CCN2CCCC2)nc2cc(NS(=O)(=O)c3ccc(Cl)cc3)ccc21 | -84% |
| CCCC(=O)Nc1c2c(nn1-c1cccc(Cl)c1)CS(=O)(=O)C2 | -53.4% |
| O=C(CN(Cc1ccccc1Cl)C(=O)c1csnn1)NCc1ccc2c(c1)OCO2 | -51.4% |
| CC1CCCN(CCCNC(=O)c2ccc(CS(=O)(=O)Cc3cccc(Cl)c3)o2)C1 (stereo not drawn) | -40.7% |
| CC(=O)N1N=C(c2ccc(C)cc2)OC1c1cccnc1 (stereo not drawn) | 8.57% |
| CC(C)(C)c1ccc(C(=O)NCCCNC(=O)c2cccnc2)cc1 | 11.7% |
| Cc1nc(SCC(=O)Nc2c(C)nn(C)c2C)c2cnn(-c3ccccc3)c2n1 | 14% |
| Cc1c(Br)c([N+](=O)[O-])nn1CC(=O)N1CCN(Cc2ccccc2)CC1 | -56.4% |
| CNc1oc(-c2ccc(Cl)cc2)nc1C#N | -4.17% |
| COc1ccccc1NC(=O)Cc1coc2cc(C)ccc12 | -13.1% |
| O=C(CN1CCN(c2ccccc2)CC1)Nc1ccc2c(c1)OCCO2 | 5.46% |
| Cc1cccc(C)c1NC(=O)CN(C)CC(=O)Nc1ccccc1Oc1ccccc1 | 11.3% |
| CCOC(=O)c1cc2c(=O)n3ccccc3nc2n(Cc2ccco2)c1=NC(=O)c1cccc(OC)c1 | -43.8% |
| COc1cc(NC(=O)C/C(C)=N/NC(=O)c2cccc(O)c2)c(OC)cc1Cl | -8.16% |
| O=C(c1ccc(Cl)cc1)C1CCN(C(=O)NC2CCCCC2)CC1 | -6.29% |

| Compound | hERG current change (%, negative = inhibition) at 10uM |
| --- | --- |
| COc1ccc(COC(=O)c2c(C)nn(-c3ccccc3)c2Cl)cc1 | 4.32% |
| CN(C)C(=O)NC(Nc1cccc([N+](=O)[O-])c1)C(Cl)(Cl)Cl (stereo not drawn) | -27.1% |
| Cc1cc(C)c2c(N)c(C(=O)NC3CC3)sc2n1 | 8.51% |
| Cc1cc(=O)oc(C)c1C(=O)NCCNC(=O)c1c(C)cc(=O)oc1C | 3.85% |
| O=C(CSc1nc2ccccc2c(=O)n1Cc1ccco1)N1CCCC1 | -77.1% |
| Cc1c(Cl)cccc1NC(=O)CNC(=O)c1ccc(F)cc1 | 27.4% |
| Cc1cc(C)c2nc(-c3ccccn3)cc(C(=O)Nc3cc(C)on3)c2c1 | 10.4% |
| CCOC(=O)C1CCN(C(=O)CN2C(=O)CSc3ccc(S(=O)(=O)N4CCOCC4)cc32)CC1 | -22.6% |
| CCCOc1ccc(N2C(=O)CC(NCCc3ccc(S(N)(=O)=O)cc3)C2=O)cc1 (stereo not drawn) | -5.4% |
| O=C(CN1CCN(CC(=O)Nc2ccc(F)cc2)CC1)NCC1(N2CCOCC2)CCCCC1 | -73.4% |
| NC(=O)c1cc(S(=O)(=O)Nc2ccccc2)cs1 | 1.39% |
| CCOc1ccc(C2c3[nH]c4ccccc4c3CCN2Cc2cccn2-c2ncccn2)cc1 (stereo not drawn) | -53.3% |
| CN(CCC#N)C(=O)COC(=O)c1ccc2c(=O)n3c(nc2c1)CCC3 | 35% |
| COc1ccc(C(=O)NCC(=O)NCC(=O)OCC(=O)c2ccc(C)cc2)cc1 | 4.23% |
| O=C(NCC(c1cccnc1)N1CCN(c2ccc(F)cc2)CC1)c1ccccc1 (stereo not drawn) | -40.2% |
| CCCCOC(=O)c1ccc(NC(=O)c2ocnc2C)cc1 | -8.8% |
| CCN(Cc1ccccc1)C(=O)c1cccc(S(=O)(=O)N2CCN(c3ccc(F)cc3)CC2)c1 | -47.2% |
| COc1cccc(CC2(CO)CCCN(C/C=C/c3ccccc3OC)C2)c1 (stereo not drawn) | -73.2% |
| O=C(O)c1ccc(N2C(=O)c3cccc(Oc4ccc(Cl)cc4)c3C2=O)cc1 | -80.7% |
| Clc1ccc(Cn2cccc2C2=NCCO2)cc1 | 4.69% |
| O=C(CNC(=O)c1ccco1)OCc1c(F)cccc1Cl | -5.42% |
| CCCCN(CCCC)CC(O)COc1ccc(Br)cc1 (stereo not drawn) | -74.4% |
